Sampled rows, rich in hits. Any-hit rate of the full collection: about 8%.
Gal4-VP16 FLuc – Gal4-VP16 reporter inhibition counter-screen | Drosophila S2 Gal4-VP16 UAS-luciferase, luminescence, 20 h | Potency, µM (top dose mostly 53.6 µM), actives largely listed as inhibitors | 3.5% of 310,000 active | AID 2546;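 further: Gal4-VP16 expression switched on by copper sulfate through the metallothionein promoter; nearly all actives have a fitted effect of over 50% in size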
FBPA coupling cs – counter-screen for Giardia aldolase inhibitors: coupling enzyme system | coupling enzyme system counterscreen, AmpLite Red fluorescence | activity change, negative = inhibition, % at 58.2 µM, hits read low | 0.67% of 290,000 active; in the data active means activity change below about -30%
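Coupling enzymes only (glyceraldehyde-3-phosphate) + compound, at 57.5 uM final, 10 min RT; add substrate/coupling/AmpLite Red mix, 20 min RT; fluorescence ex 525/em 598 nm. Actives flag coupling-system interference.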
ELG1 DNA repair – blocks ELG1-dependent DNA repair in HEK293T cells; HEK293T ELG1-luciferase reporter, luminescence, 16 h; DNA damage induced by 5-fluorouridine; 2.3% of 330,000 active; Potency, µM (highest dose often 46.1 µM), hits mostly inhibitors; further: nearly all actives have a fitted effect of over 55% in size
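In this reporter screen, reduction of luminescence relative to DMSO vehicle indicated activity. Compounds and 5-fluorouridine were added together to 2,000 cells per well, incubated for 16 hr at 37 °C, then developed with ONE-Glo.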
RORgamma inh – ROR gamma (mouse) transcription inhibition. Drosophila S2 Gal4-RORgamma UAS-luciferase reporter, 20 h. Potency, µM (doses to about 53.6 µM), hits mostly inhibitors. 5.4% of 310,000 active; further: nearly all actives have a fitted effect of over 60% in size
Target sequence (P51450 whole entry, looked up, the tested form may be a part): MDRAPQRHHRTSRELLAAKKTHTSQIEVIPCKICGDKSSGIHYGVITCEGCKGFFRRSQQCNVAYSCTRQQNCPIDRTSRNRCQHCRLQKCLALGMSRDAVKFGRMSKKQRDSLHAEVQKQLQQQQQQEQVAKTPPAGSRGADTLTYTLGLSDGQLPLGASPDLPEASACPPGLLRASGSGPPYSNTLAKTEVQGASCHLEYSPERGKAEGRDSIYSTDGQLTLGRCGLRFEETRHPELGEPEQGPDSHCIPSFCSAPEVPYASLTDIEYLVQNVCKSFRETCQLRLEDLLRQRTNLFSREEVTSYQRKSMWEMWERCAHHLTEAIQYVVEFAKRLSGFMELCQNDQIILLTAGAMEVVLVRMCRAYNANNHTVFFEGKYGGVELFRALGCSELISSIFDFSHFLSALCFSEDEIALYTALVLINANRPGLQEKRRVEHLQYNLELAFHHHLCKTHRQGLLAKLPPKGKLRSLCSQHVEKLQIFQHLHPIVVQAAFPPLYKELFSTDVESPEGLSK
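ROR gamma transcriptional activity was tracked as Gal4-UAS luciferase output in stably transfected Drosophila Schneider cells, with compound added 1 hr before 700 uM copper sulfate induction and a 20 hr ambient-temperature incubation.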
TSHR antagonist – antagonists of human thyroid stimulating hormone receptor; P16473; TSHR-expressing cells, TSH-stimulated cAMP HTRF, 2 h; active compounds read low; activity change, negative = inhibition, % at 11.5 µM; 0.2% of 330,000 active;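 active means activity change below a set negative limit, meaning inhibition stronger than a set level, cut at about -70% in these data; inconclusive means activity change between two set negative limits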
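Antagonism was scored as loss of TSH-driven cAMP in TSHR cells, stimulated with 4nM TSH (EC80) for 2 hours at 37 deg C and detected by homogeneous HTRF competition immunoassay.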
Numbers stand for hits; – = inactive; ? = inconclusive; · = no result given; [ ] = another dose, or the depositor's remark. Unless noted, the call rests on the fitted dose curve; in most records, active means well fitted curve in the direction sought with a large enough effect; inconclusive means small, poorly fitted or top-dose-only effect, or another doubt; inactive means no such curve, though single readings can be large; an effect the other way counts as inactive or inconclusive.

SMILES	Gal4-VP16 FLuc	FBPA coupling cs	ELG1 DNA repair	RORgamma inh	TSHR antagonist
C=CC1=C2C=C(C3CC3)N(CC3CC3)C=C2C(=O)C(C)(OC(=O)c2ccco2)C1=O (stereo unspecified)	·	-31	·	·	·
COc1ccc(-c2cn3c(C)c(C(=O)Nc4cc(NC(C)=O)ccc4OC)sc3n2)cc1	?	–	–	12.6µM	–
Cc1ccc2oc(C(Cl)(Cl)Cl)cc(=O)c2c1	?	–	–	5µM	–
N#CC1(NC(=O)COC(=O)/C=C/c2ccc3ccccc3n2)CCCCC1	–	·	?	–	–
Cc1c(NC(=O)c2ccc([N+](=O)[O-])o2)cccc1-c1nc2ncccc2o1	?	–	?	?	–
COc1ccccc1OCCN1CSC(=S)N(C)C1	?	–	?	?	–
COc1ccccc1CNS(=O)(=O)c1cc(-c2cc(C)no2)ccc1C(C)C	–	·	?	–	-80
CN(C)c1nc(N)c([N+](=O)[O-])c(N2CCCCCC2)n1	–	–	–	–	–
O=C(CN1CCN(Cc2ccccc2Cl)CC1)N=Nc1c(O)[nH]c2ccccc12	–	–	21µM	?	–
CS(=O)(=O)N(Cc1ccc(Cl)cc1)c1ccc(C(=O)N2CCN(c3ccccc3)CC2)cc1	?	–	?	–	–
CC(=O)Nc1ccc(N=Nc2c(C)[nH]n(C(N)=S)c2=O)cc1	–	–	?	3.98µM	–
Cc1ccc(-c2c[n+]3c(n2-c2ccccc2)CCC3)cc1	?	–	2.3µM	?	–
Cc1ccc(NC(=S)Nc2ccc3nc(-c4ccccn4)c(-c4ccccn4)nc3c2)cc1C	?	-53	–	14µM	–
C=CCn1c(-c2csc(-c3ccc(OC)c(OC)c3)n2)n[nH]c1=S	?	–	–	2µM	–
CN(C)c1ccc(C(=S)N2CCCCCC2)cc1	–	–	?	20µM	–
O=C1C[C@@H](O)[C@@H](O)[C@H]2[C@@H]3C(=O)N(Cc4ccccc4)C(=O)[C@@H]3CC[C@H]12	–[10 µM]	–	·	–[10 µM]	·
CCCCOc1ccc(/C=C/C(=O)N(CC)CC(=O)Nc2ccc3c(c2)OCCO3)cc1OC	·	·	18µM	·	–
Cc1ccc(Cn2c(=S)[nH]c3ccccc3c2=O)cc1	6.31µM	–	–	3.98µM	–
CC(=O)NC(c1cccs1)c1cc(Cl)c2ccccc2c1O (stereo unspecified)	·	·	–	·	–
Cc1cccc2cc3c(NC(=O)c4ccccn4)nn(C)c3nc12	4µM	–	–	2µM	–
CCC(C)NC(=O)C1c2cc(OC)c(OC)cc2C(=O)N(C)C1c1cccs1 (stereo unspecified)	–	–	–	–	–
Cc1ccc(NC(=S)Nc2cccc(S(=O)(=O)Nc3c(C)n(C)n(-c4ccccc4)c3=O)c2)cc1	–	–	–	11.2µM	–
CC1Cc2ccccc2C(CCc2ccccc2)=N1 (stereo unspecified)	–	–	–	13µM	–
COc1ccc(Br)cc1/C=N/NC(=O)Cn1nnnc1N	–	–	–	–	–
CCCNS(=O)(=O)c1ccc(CCC(=O)Nc2ccc3c(c2)OCCO3)cc1	–	–	–	–	–
SMILES	Gal4-VP16 FLuc	FBPA coupling cs	ELG1 DNA repair	RORgamma inh	TSHR antagonist
CCn1cc(C(=O)N2CCCC2)c(=O)c2cc(S(=O)(=O)N3CCOCC3)ccc21	–	–	–	4.47µM	–
Cc1cccc(C)c1NC(=O)CN(C)C(=O)c1ccccc1Sc1ccccc1C#N	·	·	–	·	–
O=C(O)C1C2CCC(O2)C1C(=O)Nc1ccc(O)cc1 (stereo unspecified)	?	-36.3	–	?	–
Cc1ccc(C)c(S(=O)(=O)N2CCN(C(=O)/C=C/c3ccco3)CC2)c1	·	·	–	·	–
Cc1cccc(C(=O)NNC(=O)C(=O)NC(C)(C)C)c1	–	–	–	13µM	–
C/C(=N/NC(=O)c1nnn(-c2nonc2N)c1-c1ccccc1)c1ccncc1	–	–	–	–	–
Cc1ccc(N(CCC(=O)N2CCOCC2)S(=O)(=O)c2ccccc2)cc1	·	·	–	·	–
O=c1[nH]c(C2CCN(S(=O)(=O)c3ccccc3C(F)(F)F)CC2)nc2c1nnn2Cc1ccccc1	–	–	?	?	–
CCOC(=O)Cc1csc(NC(=O)Nc2ccc(OC(F)(F)F)cc2)n1	–	–	2.1µM	–	–
C=CC[C@@H](Cc1ccc(F)cc1)C(=O)OC[C@@H]1CCCN1C(=O)[C@H](CC=C)CC(=O)N(CCO)Cc1ccccc1	·	·	?	·	–

From PubChem
